Laboratory results: the supplement of paper PMC11417369
In all, about 25,000 sequences were measured (“ln(normalized median fluorescence intensity)”: median about 9.3, highest 2% from about 10 on). The list comes from a sample in which the highest values are over-represented; it also holds similar and randomly drawn sequences.

What follows are sequences tested on PF3D7_0420300 AP2 domain 1 (GST-tagged) (assay: gcPBM binding intensity (ln(normalized median fluorescence intensity)); higher = stronger DNA binding).
Procedure, shortened: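 After 1 h on an Agilent 4 × 180k array of primer-extended double-stranded 36-bp intergenic genomic probes and negative controls, bound GST-tagged P. falciparum DNA-binding domains were detected with Alexa488 anti-GST antibody and scanned at 488 nm. The domains had been expressed in E. coli, and binding took place in 1× PBS with 1% milk, 0.2 mg/ml BSA, 0.5% salmon testes DNA and 0.03% Triton X-100. Binding intensity is the highest Masliner-normalised natural-log median intensity across replicate spots of either probe orientation.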

Sequence | gcPBM binding intensity (ln)
AATACATACAGACACACACACACATATATATATATA [CACACA_site3558] | 10.1
CGTGAATATATGATATGTACTTATAAAAATTTGTGC [XGTACX_site5480] | 9.26
AATTAACAAAGACACACACACACACGCACAAAAAAA [CACACA_site6388] | 10.2
TTTTGCGAAAAAAGGTGTACTGTAAATATATTGAGG [XGTACX_site8941] | 9.09
CATACAGATATATATACACACATACAGATAAATACA [CACACA_site4592] | 9.83
TGGGAGCACAGACACACACACACACCCATATATATA [CACACA_site335] | 10.1
TATGCAAGGAACCACACACACACACCCAAATGTATA [CACACA_site750] | 10.1
TAAATAAATAAAAAAACACACATATAAATATAAATA [CACACA_site7815] | 9.61
CTATACAATAAAAATTGTACATACATATATGTTATA [XGTACX_site5309] | 9.17
CAAAGAGAAATAAACACACACAAAATAAAGAAAAAA [CACACA_site2245] | 9.74
ACCTATTTCAAACACACACACACACTAGCAAACATA [CACACA_site4695] | 10.3
GTATACATGCAAATTTTTATTTACAACCCCAAAAAG [XGTACX_negctrl_site255] | 9.23
GGAACTTATTTTTATACACACATATGTGCATATTAT [CACACA_site629] | 9.68
ATTTATTAAAAGAAATGTACAGAAAATGTTTGGAAT [XGTACX_site7187] | 9.26
TACACAAAAATAAACACACACACATATAAATAAATA [CACACA_site6599] | 10.2
GGAAGGATATAACATACACACACACCCATATATATA [CACACA_site9376] | 10
ATAATAATTAACCTATGTACATAGGAAAGTCATAAA [XGTACX_site4387] | 9.29
AATAATATTAATAAAAGTACATGTGTAATATATATA [XGTACX_site5922] | 9.51
TTTATTTAATTCATTGCATGTAATTTTTGTGTCCAC [TGCATGCA_site677] | 9.21
CTATAATAATAAAGTGAACACACACCGATAATATAT [CACACA_site9377] | 9.78
AACATAATAAAAATGGATATAATTCAAAGTTTGTAA [TGCATGCA_negctrl_site529] | 9.25
TTGCTTATTAAATGGGGTACATTATATATATATATA [XGTACX_site2515] | 9.49

Sequence | gcPBM binding intensity (ln)
TGTATAATAAGGAAGAGTACAAGTAAATACACACAT [XGTACX_site2084] | 9.87
AAATAAATAAAAAACACACACAAATAAATAAATATA [CACACA_site2249] | 10.1
TACAGATACGGACACACACACACACCCAGACAAAAA [CACACA_site4432] | 10
TATATAAATAGACACACACACATATAAATATAAATA [CACACA_site6503] | 10.1
TTTATATAACAACAAAATGGAAATATATATGTATGT [TGCATGCA_negctrl_site98] | 9.53
ATTTATGTTATATATACACACACAAAAGAAAAAAAA [CACACA_site8977] | 9.82
CCACTGTATGAATGCACACATTCATAGAATTGCTAT [CACACA_site2676] | 9.24
AAAAAAAATTAAATAAATAAATATACACATATATAT [GTGCAC_negctrl_site394] | 9.26
TACATACACAGACACACACACATATAAATATAAATA [CACACA_site7641] | 9.95
AAAAAAAACAGACACACACACAAATACATACACAAA [CACACA_site705] | 10
AATATATACATACATACATGCATACATATATATAAC [TGCATGCA_site371] | 9.37
AATACACGCAGACACACACACAAAAAAAAAAAAAAA [CACACA_site6384] | 9.61
ATATTATTTTAAAGTACACACATATATTGATATATA [CACACA_site7153] | 9.39
TAATAAATAGGACACACACACATATATATATATTAT [CACACA_site4891] | 10.1
AATATTTATTTTATATGTACATAATTTATTTTTAAT [XGTACX_site776] | 9.26
TATTTTTTATGATTAACACACACACTAATAAAAAAA [CACACA_site9370] | 9.77
TTTAGTGTTATAAAAAGTACATAATAATTCCTTTTC [XGTACX_site3208] | 8.95
TCATATATTTATGTATGTACATATATATATAGATTA [XGTACX_site380] | 9.01
ATGTAATATATTATATGTACATATTTTTATGTAGAT [XGTACX_site5945] | 9.2
GAAATATAATTTATTACACACATTTTAAAAAAATTC [CACACA_site1087] | 9.26
AATATAAAAATGTTTACACACACACGGAAATATATT [CACACA_site7226] | 10.1
ATAAATACTAAAAATGAAATATAGAAAATAGCAATA [CACACA_negctrl_site501] | 9.61

Sequence | gcPBM binding intensity (ln)
TATGCAAGGAACCACACACACACACCGAAATGTATA [CACACA_site4573] | 10.1
ATTTATTTATATAATACACACAAATATCTTAATGAA [CACACA_site6064] | 9.39
ATTATAAACCATAATTAACACACAAAATAAGTTACA [CACACA_site9057] | 9.75
AAAAAAAACATACATACACACACATAAATATATATA [CACACA_site8864] | 10.3
CTGTCTGCAGATATGGTGCATTTGTAAGATCTTACA [GTGCAC_site9870] | 9.13
TAAAAAGGAAAACACACACACACATATATATATATA [CACACA_site3588] | 9.9
ATGTATATGCAAACATGTACATATATAAACATATAT [XGTACX_site4159] | 9.16
ATACAGAAAAAAAACACACACACATAATATACATAC [CACACA_site1933] | 10.1
CCCACTAAAAAACACACACACACACCCATATATATA [CACACA_site6140] | 10.2
AGTATACATATATATACACACATATATATATATATA [CACACA_site300] | 9.42
ATCGTAGTATAATATGAACACACACCCACCCACAAA [CACACA_site8616] | 10.2
ATATTATTATTAGTTTCACACATTTAATGAAACTAA [CACACA_site5677] | 9.03
AAACCGTGGGAGCACACACACACACGCGCACATATA [CACACA_site6288] | 10.1
TTTTACAAATATTACTGTACACATTTTCATATAATT [XGTACX_site17] | 9.49
ATTTGGCATAAACACACACACACACCCACCCACATA [CACACA_site8096] | 10.4
GGTGGTAAAAAACCTGCATGTCGAAATATTAAATAC [TGCATGCA_site33] | 9.25
TATGTATAATTATTTTGTACTTATTAAATTTTTTTT [XGTACX_site5413] | 9.18
TATATAAATAAACACACACACACCTTATAATTATTA [CACACA_site9345] | 9.93
TAAATACAGAAACACACACACAAATATATACATACA [CACACA_site2880] | 10.1
TCATAGTATAAACACACACACACACCCATATATATA [CACACA_site8512] | 10.3
TTTTTTTTTACTTGTTGTACTTTTTCAAGGTATTGT [XGTACX_site7778] | 9.42
